Screening results as filed in PubChem.
BAZ2B block: BAZ2B (human) inhibition; Q9UIF8; AlphaScreen BAZ2B-H3K14Ac peptide displacement; Potency, µM (titrated, usually from 114 µM), without a hit: at the top dose activity change, negative = inhibition, actives largely listed as inhibitors; actives 4.4% (n = 360,000); further: potency means the concentration at half of the fitted maximal effect; on the % scale 0 is the no-effect control and ±100 the full control effect; nearly all actives have a fitted effect of over 60% in size
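Protein-peptide AlphaScreen: BAZ2B 50 nM, b-H3K14Ac 50 nM, 1x PBS pH 7.4 + 0.01% Tween-20. Preincubation 30 min RT; cpd 30 min RT (top 110 uM); beads 20 min RT, light-protected.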
CtBP-E1A inh: blocks the CtBP interaction with E1A; AlphaScreen GST-E1A/His-CtBP binding, 1536-well; active compounds read low; activity change, % (test concentration not listed); actives 0.49% (n = 340,000); AID 651724; in the data active means activity change below about -65%; inconclusive means mostly about -30% to -63%; further: on the % scale 0 is the no-effect control and ±100 the full control effect
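Steps: dispense buffer (Tris pH 8.0, NaCl 300 mM, TCEP 1 mM, BSA, Tween 20); add 5X protein mix (GST-E1A, His-CtBP, 125 nM each); pin 23 nL compound; 2 h at 37 °C, dark; add 5X beads (50 ug/mL); 1 h; read.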
G9a inh-1: inhibitors of human histone lysine methyltransferase G9a. G9a H3K9 monomethylation, AlphaScreen, 2 h. actives 8.8% (n = 350,000). Q96KQ7. AID 504332. Potency, µM (top dose mostly 102 µM), without a hit: at the highest dose activity, negative = inhibition, actives largely listed as inhibitors; further: potency means the concentration at half of the fitted maximal effect; on the % scale 0 is the no-effect control and ±100 the full control effect; nearly all actives have a fitted effect of over 75% in size
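Readings reflect AlphaScreen signal from monomethyl-H3K9 antibody detection. HMT at 20 nM; substrate b-H3K9 500 nM; cofactor SAM 20 uM; 2 h RT reaction; compounds tested as titrations in qHTS with 15 min preincubation.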
JMJD2A Tudor: JMJD2A Tudor domain (human) inhibition; AlphaScreen JMJD2A-Tudor / H3K4me3 peptide binding; O75164; actives 4.4% (n = 390,000); AID 504339; Potency, µM (top dose mostly 114 µM), inactives show at the top dose activity change, negative = inhibition, actives largely listed as inhibitors; further: potency means the concentration at half of the fitted maximal effect; on the % scale 0 is the no-effect control and ±100 the full control effect; nearly all actives have a fitted effect of over 50% in size
HP1b binding inh: blocks HP1-beta chromodomain binding to methylated histone tails; P83916; AlphaScreen HP1-beta / biotin-H3K9me3 peptide binding; Potency, µM (titrated, usually from 114 µM), for inactives: at the highest dose activity change, negative = inhibition, hits mostly inhibitors; actives 0.56% (n = 390,000); AID 540317; further: potency means the concentration at half of the fitted maximal effect; nearly all actives have a fitted effect of over 70% in size
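Compound inhibition of the preformed complex between 50 nM HP1-beta and 50 nM biotinylated H3K9me3 peptide was read by AlphaScreen. Buffer was PBS pH 7.4 with 0.01% Tween-20. Incubations ran 30 min at room temperature, with 10 ug/mL donor/acceptor beads.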
Six1-Eya2 blk: blocks human Six1 binding to Eya2; Q15475+O00167; AlphaScreen GST-Six1/His-Eya2 binding, biochemical; active compounds read low; activity change, % (test concentration not listed); actives 0.56% (n = 360,000); AID 651725; in the data active means activity change below about -65%; inconclusive means mostly about -30% to -63%; further: on the % scale 0 is the no-effect control and ±100 the full control effect
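AlphaScreen with GST-Six1 and His-Eya2 (5X mix: 250 nM and 500 nM), glutathione donor and nickel acceptor beads; buffer 50 mM Tris pH 8.0, 300 mM NaCl, 1 mM TCEP; 1 h at 37 C in the dark.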
JMJD2E inh: confirmation of inhibitors of human JMJD2E demethylase; actives 93% (n = 140); Potency, µM (titrated, usually from 56.8 µM), without a hit: top-dose activity change, negative = inhibition, usual class: inhibitors; shares compounds with JMJD2A Tudor; Recombinant JMJD2E, FDH-coupled NADH fluorescence (FDH is formaldehyde dehydrogenase)
FDH inh: blocks Pseudomonas putida formaldehyde dehydrogenase, flagging JMJD2E artifacts; actives 10% (n = 140); Potency, µM (doses to about 56.7 µM), for inactives: top-dose activity, negative = inhibition, usual class: inhibitors; shares compounds with JMJD2A Tudor; FDH enzyme assay, NADH fluorescence kinetic
JMJD2E MS inh: blocks demethylation by human JMJD2E in a MALDI-TOF-MS assay; shares compounds with JMJD2A Tudor; recombinant JMJD2E demethylation, MALDI-TOF-MS; Potency, µM, actives largely listed as inhibitors; actives 90% (n = 45); AID 2688;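 active means compounds whose IC50 for blocking JMJD2E demethylation is below 100 µM; inconclusive means dose dependent effect but IC50 above 100 µM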
G9a inh-2: inhibits human G9a histone lysine methyltransferase, hit confirmation | shares compounds with JMJD2A Tudor | G9a H3K9 monomethylation, AlphaScreen, 2 h | Potency, µM, hits mostly inhibitors | actives 89% (n = 370) | AID 588344; further: potency means the concentration at half of the fitted maximal effect; nearly all actives have a fitted effect of over 65% in size
* hit, by the source's call; ? = inconclusive; · = no result given; [ ] = dose if it differs, or a comment. Sampled rows, rich in hits. Any-hit rate of the full collection: about 10%. Unless noted, the call rests on the fitted dose curve; in most records, active means well fitted curve in the direction sought with a large enough effect; inconclusive means small, poorly fitted or top-dose-only effect, or another doubt; inactive means no such curve, though single readings can be large; an effect the other way counts as inactive or inconclusive.

SMILES	BAZ2B block	CtBP-E1A inh	G9a inh-1	JMJD2A Tudor	HP1b binding inh	Six1-Eya2 blk	G9a inh-2	others
CCOCCOC(=O)c1[nH]c2c(c1C)C(=O)CC(c1ccc(N(C)C)cc1)C2 (stereo not drawn)	?	-9.7	?	?	3.1%	-19.2	?
Cc1c(-c2ccccc2)[n+](=O)c2c(n1[O-])CCCC2	0.9%	-26.8	16.8%	5.9%	25.7%	10.3	·
Oc1ccccc1C=NC1=NN(c2cccc(C(F)(F)F)c2)CC1	?	-2.6	1µM*	?	-5.4%	-9.5	0.796*
CCC(=O)Nc1cc(NC(=O)CSc2ncc(-c3ccc(F)cc3)n2Cc2ccco2)ccc1C	·	-7.3	?	?	-12.4%	-9.7	·
CN(C)c1ccc(NC(=O)CCCc2ccccc2)cc1	44.7µM*	-11.7	1.26µM*	?	?	-18.2	2.52*
CCOc1ccc(C(=O)Nc2ccc(N3CCCC3)cc2)cc1	?	-13.6	?	?	-27.8%	-16.2	·
N#C/C(=C/c1cc[nH]c1)C(N)=S	-33.2%	-16.9	?	-22.1%	14.2%	-6.0	·
COc1ccc2nc(/N=C/c3cccc(OC)c3O)sc2c1	-14.6%	?	18.7%	-11.3%	14.7%	-26.5	·
COC(=O)C1=C(C)NC(=O)/C1=C\c1ccco1	?	-5.7	-50.1%	-31.6%	0.5%	0.5	·
Oc1ccc(COCc2ccccc2)c2cccnc12	28.2µM*	-97.9*	23.2%[12.7 µM]	?	44.7%	-90.1*	·	JMJD2E inh=22.9µM*;FDH inh=-36.4%;JMJD2E MS inh=24.6*
COc1ccc(C(=O)COC(=O)CN2CC(=O)Oc3ccccc32)cc1Br	25.1µM*	-92.8*	?	35.5µM*	-6.5%	-93.0*	25.1*
COc1ccccc1CNC(=O)c1ccc(S(=O)(=O)N(C)c2ccccc2)cc1	9.3%	3.1	-32.6%	-3.4%	27.9%	6.7	·
S=C(NCCN1CCOCC1)C(=S)NCCN1CCOCC1	·	21.7	·	?	3.7%[57 µM]	9.9	·
c1cncc(-c2nc(-c3ccco3)cs2)c1	?	-1.5	?	?	5.9%	-2.7	10*
CCn1c2ccccc2c2cc(CN3CCN(Cc4cc(OC)c(O)c(OC)c4)CC3)ccc21	22.4µM*	·	0.708µM*	11.2µM*	?	·	18.2*
CCOc1ccc(NC(=O)COc2ccc3c(c2)OCO3)cc1	?	-3.6	-28.1%[59 µM]	-24.6%	-17.7%	-1.2	·
Cc1ccc(S(=O)(=O)Nc2cccc(NC(=O)CN3CCCCC3)c2)cc1	?	0.3	?	?	?	8.8	2.83*
COc1ccc(NS(=O)(=O)c2cc(N)ccc2N2CCCCC2)cc1	?	-8.5	-15.2%[12.7 µM]	?	-0.7%	-6.5	·
Cc1ccc(NC(=O)Cc2c(Cl)cccc2Cl)cc1S(=O)(=O)N(C)C	0.3%	0.3	-11.3%[59 µM]	-25.3%	35.8%	-2.7	·
Cn1c(SCC(=O)NC2CCCCC2)nnc1-c1cccc(N)c1	7.3%	3.5	1.58µM*	-5.7%	29.1%	4.0	2.83*
CCc1ccc2oc(-c3cc(N)ccc3O)nc2c1	-4.7%	-2.3	?	-35.2%	3.8%	-20.4	?
COc1ccc(S(=O)(=O)N2CCN(CC(=O)NCCc3cccs3)CC2)cc1	9.0%	-3.7	?	-6.7%	32.4%	3.2	?
Cc1nc2ccc(CCO)cc2s1	1.1%	-0.6	1.12µM*	-6.5%	40.2%	-1.5	?
CCCCCN(C(=O)CCC(=O)OCC(=O)N1CCCC(C)C1)c1c(N)n(CCCC)c(=O)[nH]c1=O (stereo not drawn)	-1.8%	0.1	·	-14.7%	23.0%	0.2	·
Cc1cccc2c1-c1sc(C(=O)NCCCN3CCN(c4ccccc4F)CC3)cc1CO2	5.9%	·	1.2%[59 µM]	5.8%	53.0%	·	·
SMILES	BAZ2B block	CtBP-E1A inh	G9a inh-1	JMJD2A Tudor	HP1b binding inh	Six1-Eya2 blk	G9a inh-2	others
CCc1ccc2c(c1)CCCN2C(=O)c1ccccc1C(=O)O	56.2µM*	-29.8	?	?	24.7%	-13.1	?
CN(C)c1ccc(NC(=O)COC(=O)CCC(=O)c2ccc(F)cc2)cc1	?	-15.9	2.51µM*	?	-1.9%	-15.9	7.08*
COc1cccc(N2CC(C(=O)Nc3nnc(SCC(=O)NCC4CCCO4)s3)CC2=O)c1 (stereo not drawn)	-8.9%	-0.5	16.0%[12.7 µM]	-8.3%	32.2%	-17.9	·
COc1ccc(N2CCN(c3nc(NC(C)(C)C)nc(N4CCCCC4)n3)CC2)cc1	3.16µM*	?	?	?	?	?	12.6*
c1ccc2c(c1)ncn2CCn1cnc2ccccc21	12.6%	8.7	9.1%[59 µM]	12.2%[57.1 µM]	53.1%	13.0	·
CC(Sc1nc(NCc2ccccc2)nc(N(C)C)n1)C(=O)Nc1ccccc1 (stereo not drawn)	-25.5%	8.9	·	-12.2%	47.1%	-9.1	·
COc1ccc(CN2CCc3c([nH]c4ccccc34)C2)cc1Br	14.1µM*	·	?	20µM*	-22.5%	-1.8	5.02*
O=C(NNC(=O)c1cccs1)Nc1cccc(Cl)c1	11.9%	6.8	16.5%[0.0925 µM]	-7.5%	37.7%	-13.1	·
CCOC(=O)N1CCc2c(sc(NCc3cccs3)c2C(=O)Nc2cc(OC)ccc2OC)C1	-38.0%	·	1.58µM*	3.16µM*	?	·	1.15*
CC(C)OCc1ccc(C(=O)N2CCN(S(=O)(=O)c3ccc(Br)s3)CC2)cc1	-4.7%	0.0	?	-0.3%	57.5%	14.5	44.7*
Cc1ccc(N2CCN(c3ccc(NC(=O)CCC(=O)O)cc3)CC2)cc1	2.7%	0.2	?	-16.4%	9.4%	1.4	·
